Screening data from PubChem.
HT1080 IDH1KD tx = kills HT-1080 cells with IDH1 knockdown; HT-1080 IDH1 knockdown viability, ATP luminescence, 48 h; AID 686971; Potency, µM (doses to about 46.1 µM), for the others: at the top dose activity, negative = toxicity, hits mostly cytotoxic; 360,000 compounds, 2% hits;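 further: 0% = DMSO wells and -100% = cell-free medium wells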
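In this qHTS, HT-1080 cells depleted of IDH1 are exposed for 48 h at 37 °C to compound titrations. Toxicity is scored from CellTiter-Glo luminescence, with DMSO as full viability and medium alone as none.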
KB-3-1 tox = KB-3-1 parental cell cytotoxicity | KB-3-1 viability, CellTiter-Glo ATP luminescence, 72 h | Potency, µM (titrated, usually from 46.1 µM), usual class: cytotoxic | 400,000 compounds, 1.4% hits | AID 1347075; further: on the % scale 0 is the no-effect control and ±100 the full control effect; nearly all actives have a fitted effect of over 60% in size
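Parental KB-3-1 viability, qHTS format: 72 h compound exposure, 37 °C; CellTiter-Glo; media-only wells and DMSO plates as controls; concentration-effect fits on corrected data.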
KB-V1 cytotox = kills drug-selected multidrug resistant KB-V1 cells | 400,000 compounds, 3.4% hits | Potency, µM (doses to about 46.1 µM), most hits filed as cytotoxic | KB-V1 MDR cells viability, CellTiter-Glo, 72 h; further: on the % scale 0 is the no-effect control and ±100 the full control effect; nearly all actives have a fitted effect of over 60% in size
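KB-V1 cells (P-gp-expressing MDR subline of KB-3-1) in phenol-red-free DMEM with 10% FBS were exposed to library compounds over a concentration series for 72 h at 37 degrees C. Viability read by CellTiter-Glo luminescence; concentration-effect curves fitted after normalization.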
MCF10A rerep = DNA re-replication induction in MCF 10a cells | MCF 10A DNA re-replication, Hoechst nuclear intensity, 48 h | Potency, µM (titrated, usually from 46.1 µM), for inactives: top-dose activity, positive = re-replication, most hits filed as activators | 350,000 compounds, 2.9% hits; further: % of control where 0% means no effect; nearly all actives have a fitted effect of over 50% in size
HT1080-NT tox = kills 2HG-producing HT-1080-NT fibrosarcoma cells; 360,000 compounds, 1.6% hits; AID 686970; HT-1080-NT fibrosarcoma viability, CellTiter-Glo ATP luminescence, 48 h; Potency, µM (top dose mostly 46.1 µM), without a hit: top-dose activity, negative = less viability, actives largely listed as cytotoxic;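 further: NT is the 2HG producing partner of a matched IDH1 knockdown line; 0% = DMSO-treated cells and -100% = media-only wells without cells; nearly all actives have a fitted effect of over 55% in size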
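HT-1080-NT; 750 cells/well; 5% FBS RPMI; 48 h compound, 37 degrees C; CellTiter-Glo luminescence; curve fitting and curve-class assignment.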
SW480 rereplic = induces DNA re-replication in SW480 colon adenocarcinoma cells; SW480 DNA re-replication, Hoechst DNA content imaging, 48 h; Potency, µM (series often up to 46.1 µM), inactives show at the highest dose re-replication activation, most hits filed as activators; 340,000 compounds, 1.8% hits; further: % of control where 0% means no effect; nearly all actives have a fitted effect of over 55% in size
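Compounds, transferred as 23 nL by pin tool, were incubated with cells for 48 hr; DNA content per nucleus was then quantified by Hoechst staining and fluorescence plate imaging.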
* hit, by the source's call; i = inactive; ? = inconclusive; nt = not tested or not shown; [ ] = remark or other dose. Shown are actives, neighbours in structure and some others; about 7.9% of the full set was active somewhere. The call rests on the fitted dose curve; in most records, active means well fitted curve in the direction sought with a large enough effect; inconclusive means small, poorly fitted or top-dose-only effect, or another doubt; inactive means no such curve, though single readings can be large; an effect the other way counts as inactive or inconclusive. Potency means the concentration at half of the fitted maximal effect.

SMILES	HT1080 IDH1KD tx	KB-3-1 tox	KB-V1 cytotox	MCF10A rerep	HT1080-NT tox	SW480 rereplic
COC(=O)[C@@]1(Cc2ccc(F)cc2)[C@H]2c3cc(C(=O)N4CCCC4)n(Cc4ccc(C)o4)c3C[C@H]2CN1C(=O)c1ccccc1	20.6µM*	?	i	nt	?	nt
CC1(c2ccc3ccccc3c2)NC(=O)N(CC(=O)N2CCC(C(N)=O)CC2)C1=O (stereo not given)	-2.8%	i	i	-16.4%	1.6%	-89.4%
COc1ccccc1N1CCN(C(c2ccc(Cl)cc2)c2nnnn2C(C)(C)C)CC1 (stereo not given)	-27.4%	?	18.4µM*	-12.6%	-24.7%	16.3%
Nc1nc(NCCc2ccccc2)nc(NCc2ccccc2)c1[N+](=O)[O-]	-4.5%	?	i	3.6%	-3.7%	8.6%
O=C(NNC(=O)c1cccc(S(=O)(=O)N2CCN(c3ccccc3)CC2)c1)c1ccc(Cl)cc1	14.4%	i	16.4µM*	?	1.0%	-4.0%
O=C(CCNc1cc(Cl)cc(Cl)c1)c1cccs1	0.0%	i	i	23.1µM*	1.9%	1.4%
CN(C)c1ccc(-c2nn3c(-c4cc(-c5ccccc5)n[nH]4)nnc3s2)cc1	nt	?	i	nt	nt	nt
CC1CCCN(CCCNC(=O)c2ccc(NC(=O)C3=CSCCO3)cc2)C1 (stereo not given)	0.7%	i	i	-5.3%	0.9%	-2.9%
O=C1CC(c2ccccc2F)c2cc3c(cc2N1)CCC3 (stereo not given)	0.891µM*	8.2µM*	13µM*	-1.5%	1.58µM*	-5.6%
Cc1cc(F)ccc1C(O)c1ncc(-c2ccccc2C(F)(F)F)[nH]1 (stereo not given)	-7.3%	i	?	nt	-10.3%	nt
COc1ccc(CNCC(O)(c2ccccc2)c2ccc(Cl)cc2)cc1 (stereo not given)	-25.7%	?	13µM*	14.1%	?	?
CC1CCCCN1C(=O)COC(=O)CSc1ccc(C(N)=O)cc1[N+](=O)[O-] (stereo not given)	0.8%	i	i	?	6.6%	6.51µM*
CCOc1cc(C(=O)N2CCN(C/C=C/c3ccccc3)CC2)cc(OCC)c1OCC	-13.3%	i	?	?	-3.6%	-5.9%
FC(F)(F)c1cc(-c2ccc(Cl)cc2)nc(NCc2cccnc2)n1	4.5%	i	?	16.4µM*	-4.5%	?
CC(Sc1nnc(-c2cccs2)n1-c1ccccc1)C(=O)NCc1ccc2c(c1)OCO2 (stereo not given)	-0.7%	i	8.2µM*	-11.3%	-0.5%	12.7%
Cc1ccc(Cc2c(-c3ccc(Cl)cc3)nc3ccc(Br)cn23)cc1	-16.4%	i	i	nt	-11.0%	nt
Clc1ccc(/C=C/c2nc3ccccc3[nH]2)c(Cl)c1	?	i	?	16.4µM*	14.6µM*	?
COCCCNCCOCCOc1ccc(Cl)cc1C(C)(C)C	?	i	18.4µM*	18.4µM*	-27.6%	?
Cc1ccc(CN2CCC2(C)C(=O)NC2CCc3ccccc32)cc1 (stereo not given)	-21.6%	i	i	nt	-17.4%	nt
CCN(CC)C(=O)CSc1nnc(-c2cc(-c3ccc(Cl)cc3)nc3ccccc23)o1	1.7%	i	i	8.8%	18.2%	0.9%
CC1=C(c2ccc(C)c(C)c2)S(=O)(=O)N(Cc2ccc(C(=O)NCc3ccc(C)cc3)cc2)C1=O	nt	i	i	nt	nt	nt
CN(C)c1ccc(/C=C/c2ccnc3ccc4ccccc4c23)cc1	nt	1.64µM*	i	nt	nt	nt
CCSc1nc2n(n1)C(c1ccc(CC)cc1)C(C(=O)Nc1ccccc1OC)=C(C)N2 (stereo not given)	nt	i	i	nt	nt	nt
CC(/C=C/c1ccccc1F)=N\NC(=O)c1ccc(Cl)cc1	7.31µM*	i	i	?	4.61µM*	18.1%
CC(NCc1ccc(S(N)(=O)=O)cc1)C(=O)N1CCc2ccccc21 (stereo not given)	14.7%	i	i	-0.3%	1.6%	0.7%
SMILES	HT1080 IDH1KD tx	KB-3-1 tox	KB-V1 cytotox	MCF10A rerep	HT1080-NT tox	SW480 rereplic
CCOc1cc(C(=S)N2CCCCC2)ccc1OS(=O)(=O)c1ccc(Cl)cc1	-6.2%	?	2.91µM*	?	-24.8%	19.8%
O=C(NCCCN1CCCC1)c1ccc2c(Cl)c3c(nc2c1)CCCC3	23.1µM*	i	?	11.8%	18.4µM*	-7.6%
CN(c1ccccc1)S(=O)(=O)c1cccc(NC(=O)CCNC(=O)c2ccco2)c1	-1.4%	i	i	nt	0.8%	nt
CC(C)C[C@@H](CN1CCC[C@H]1CN1C(=O)C(=O)NC[C@@H]1Cc1ccc(O)cc1)N1C[C@H](Cc2ccccc2)N(CC2CCCCCC2)C(=O)C1=O	?	i	i	nt	?	nt
Cc1nc2cc(N3CCCCC3)c(NC(=O)c3ccncc3)cc2c(=O)n1Cc1ccccc1	5.17µM*	i	i	1.7%	3.66µM*	?
COc1cc(OC)cc(C(=O)NC(C(=O)Nc2ccc3c(c2)OCCO3)C(C)C)c1 (stereo not given)	1.4%	i	i	10.4%	2.5%	-9.9%
COc1ccccc1NC(=O)c1c(C)cc(C)nc1SCC(=O)c1ccc(Cl)cc1	nt	i	i	nt	nt	nt
COc1ccccc1NC(=O)c1c(C)cc(C)nc1SCC(=O)Nc1cccc(C)c1	nt	i	i	nt	nt	nt
COc1ccc2ccc3c(c2c1)N=C[C@]1(O3)N(C)c2ccccc2C1(C)C	?	i	?	18.4µM*	?	14.6µM*
CN(C)c1ccc(/C=N/OC(=O)Nc2ccccc2Cl)cc1	-5.9%	23.1µM*	?	1.2%	0.0%	-0.5%
Clc1ccc(OCc2nn3c(-c4ccncc4)nnc3s2)cc1	23.8%	i	10.3µM*	12.4%	2.0%	-7.2%
COc1c(C)cc(C(O)c2ncc(-c3cccc4ccccc34)[nH]2)cc1C (stereo not given)	?	?	i	nt	?	nt
Cc1ccc(-n2c(-c3ccccc3)n[nH]c2=S)c(C)c1	18.4%	i	i	0.651µM*	6.2%	?
COc1ccc(-c2nnc(SCC(=O)c3cccs3)o2)cc1	-1.6%	i	i	?	0.0%	-6.3%
COc1ccccc1-c1cc(C(F)(F)F)nc(NCc2cccs2)n1	7.2%	i	20.6µM*	?	-0.8%	8.2%
N#Cc1cccc(NC(=O)CSc2ccc3c4c(cccc24)C(=O)c2ccccc2-3)c1	6.6%	?	20.6µM*	7.31µM*	5.0%	?
Cc1ccc(NC(=O)C2CCCN(c3ncccn3)C2)cc1C (stereo not given)	-0.4%	i	i	14.0%	0.0%	-7.8%
CCOc1ccccc1OCC(=O)N/N=C(\C)Cc1ccc(OC)cc1	?	?	?	?	?	8.2µM*
CCCCC(=O)N/N=C/c1ccc(-c2ccc([N+](=O)[O-])cc2)o1	-4.7%	i	i	0.3%	-9.1%	11.1%
COc1ccc(Nc2ncnc3c2cnn3-c2cc(Cl)ccc2C)cc1OC	nt	i	i	nt	nt	nt
